In PubChem BioAssay one finds composite z-score, composite Z-score and z-score data, which are given here for 5 molecules.

One experiment deals with Albumin (Bos taurus) (UniProt P02769). As to the kind of experiment: bovine serum albumin binders on microarray, profiling panel, artefact control for SMM control protein annotation, biochemical, small-molecule microarray, Alexa647 label, 635/667 nm fluorescence (AID 1118).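 Further: score merges 667 nm emission intensity and signal-to-noise per printed compound spot.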 To be noted: BSA-A647 binding, fluorescence 635 nm, higher = more signal.
Experiment [1] is described as follows: small-molecule microarray binders of probe aXIP, primary screen, biochemical, NeuroSMM set, 635/667 nm fluorescence (AID 1119).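 Further: probe is the protein aXip251-270 applied at 1 µg/mL to compound-printed slides; binding of probe to printed compounds measured as 667 nm fluorescence plus signal to noise.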 As to conditions: higher = more signal, called active from +8 up or from −8 down.
A short description of experiment [2]: small-molecule binders of probe aNOTCH3, primary screen, biochemical, small-molecule microarray, 635/667 nm fluorescence (AID 1120).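 Further: probe is a biotin-tagged antibody raised against NOTCH3 rather than NOTCH3 protein; score merges spot fluorescence near 667 nm with spot signal to noise.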 To be noted: higher = more signal.
A short description of experiment [3]: small-molecule binders of probe aNOTCH2, primary screen, biochemical, small-molecule microarray, 635/667 nm fluorescence (AID 1121).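 Further: score merges feature fluorescence read at 667 nm with its signal to noise.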 As to conditions: higher = more signal.
In experiment [4] the target is Carbonic anhydrase 2 (Homo sapiens) (UniProt P00918). In words: CAII small-molecule binders, profiling panel, biochemical, small-molecule microarray, Alexa647-labelled CAII (AID 1122). To be noted: CAII-A647 binding fluorescence, higher = more signal.
Experiment [5] is described as follows: COS7 lysate on small-molecule microarray, probe aHis, 635 nm (AID 1123).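 Further: z-score combines 667nm fluorescence intensity with signal-to-noise per printed compound spot.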 As to conditions: COS7 cell lysate, fluorescence, higher = more signal.
A short description of experiment [6]: compound binding in COS7 lysate, probe aLAP1, primary screen, cell lysate, small-molecule microarray (AID 1124).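 Further: lysate comes from COS7 cells expressing LAP1 and is applied at 0.3 µg/mL; score merges spot fluorescence near 667 nm with signal-to-noise over triplicate slides.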 As to conditions: probe aLAP1, fluorescence, higher = more signal.
A further experiment has as its system Sam68 (KHDRBS1). As to the kind of experiment: Sam68 small-molecule binders, primary screen, biochemical, small-molecule microarray, 635 nm fluorescence (AID 1125).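 Further: score merges 667 nm channel intensity with signal to noise over triplicate slides.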 To be noted: small-molecule microarray binding, higher = more signal.
The test system of experiment [7] is Chordin-like protein 2 (CHRDL2). In words: CHRDL2 small-molecule binders, primary screen, biochemical, small-molecule microarray, 635 nm fluorescence (AID 1126).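 Further: printed compound slides probed with Chrdl2 protein at 4 µg/mL for 1 h at 4 C; score merges 667 nm emission intensity with signal to noise over three replicate slides.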 To be noted: small-molecule microarray binding, fluorescence 635 nm; higher = more signal.
Experiment [8] addresses Concanavalin-A (Canavalia ensiformis) (UniProt P02866). As to the kind of experiment: ConA small-molecule binders, primary screen, artefact control for SMM control protein annotation, biochemical, small-molecule microarray, Alexa647 label, 635 nm (AID 1127).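 Further: z combines 667 nm emission intensity with signal-to-noise across three replicate slides.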 To be noted: ConA-A647 binding fluorescence, higher = more signal.
Experiment [9] can be described thus: anti-His antibody binders, primary screen, artefact control for SMM control protein annotation, biochemical, small-molecule microarray, 635 nm fluorescence (AID 1128).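 Further: score merges feature fluorescence with signal-to-noise for each printed compound spot.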 To be noted: anti-His Alexa647 antibody binding, higher = more signal.
In experiment [10] the test system is Human papillomavirus type 1a E7 protein (residues 1-88). As to the kind of experiment: HPV1a E7 small-molecule binders, primary screen, biochemical, small-molecule microarray, residues 1-88, 635 nm (AID 1129). To be noted: small-molecule microarray binding, fluorescence 635 nm; higher = more signal.
Experiment [11] deals with Focal adhesion kinase 1 (Homo sapiens) (UniProt Q05397). As to the kind of experiment: small-molecule microarray binders of FAK, primary screen, biochemical, 635/667 nm fluorescence, BSA, DTT (AID 1130).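 Further: composite of spot emission at 667 nm and signal to noise over triplicate slides.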 To be noted: PTK2 binding, 635 nm fluorescence, higher = more signal.
In experiment [12] the test system is Fibrinogen (Alexa647-labelled). As to the kind of experiment: fibrinogen binders on compound microarrays, profiling panel, artefact control for SMM control-protein annotation, biochemical, small-molecule microarray, 635/667 nm fluorescence (AID 1131).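 Further: z-score merges 667 nm fluorescence with per-spot signal-to-noise over triplicate slides.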 As to conditions: fibrinogen-A647 binding fluorescence, higher = more signal.
Experiment [13] deals with Follistatin (Homo sapiens) (UniProt P19883). In words: follistatin binders on small-molecule microarrays, primary screen, biochemical, small-molecule microarray, 635/667 nm fluorescence (AID 1132). As to conditions: FST binding, 635 nm fluorescence, higher = more signal.
Experiment [14] addresses Fibroblast growth factor 2 (Homo sapiens) (UniProt P09038). In words: FGF2 binders on small-molecule microarrays, primary screen, biochemical, small-molecule microarray, 635/667 nm fluorescence (AID 1133). As to conditions: small-molecule microarray binding, FGF2, fluorescence 635/667; higher = more signal.
A short description of experiment [15]: mitochondrial membrane potential change in A549 cells, profiling panel, cell-based, JC-1 fluorescence, basal, 24 h, 100 nL (AID 1138).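 Further: A549 lung adenocarcinoma cells under basal conditions with no added stimulus; test concentration not given here.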 To be noted: higher = more signal.
For the next experiment, the system named is Lefty1. In words: Lefty1 binders on small-molecule microarrays, primary screen, biochemical, small-molecule microarray, 635/667 nm fluorescence (AID 1139). As to conditions: small-molecule microarray binding, fluorescence 635/667; higher = more signal.
The test system of experiment [16] is wheat germ agglutinin (Triticum aestivum), Alexa647-labelled. In words: wheat germ agglutinin binders on compound microarrays, profiling panel, artefact control for SMM control-protein annotation, biochemical, small-molecule microarray, 635/667 nm fluorescence (AID 1140).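 Further: score merges 667 nm feature emission with signal to noise over triplicate slides.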 As to conditions: WGA-A647 binding, 635 nm fluorescence, higher = more signal.
Experiment [17] concerns the target Luciferin 4-monooxygenase (Photinus pyralis) (UniProt P08659). As to the kind of experiment: firefly luciferase enzyme inhibitors, primary screen, biochemical, luminescence, purified enzyme, 2006 set (AID 1141).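 Further: cell-free assay with purified firefly luciferase at 100 ng per well in PBS; test concentration not given here.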 As to conditions: SteadyGlo luminescence, 30 min, higher = more signal, called active from +8 up or from −8 down.

Active and inactive are the calls of the source.

Chain of Albumin (Bos taurus) (P02769 whole entry, looked up): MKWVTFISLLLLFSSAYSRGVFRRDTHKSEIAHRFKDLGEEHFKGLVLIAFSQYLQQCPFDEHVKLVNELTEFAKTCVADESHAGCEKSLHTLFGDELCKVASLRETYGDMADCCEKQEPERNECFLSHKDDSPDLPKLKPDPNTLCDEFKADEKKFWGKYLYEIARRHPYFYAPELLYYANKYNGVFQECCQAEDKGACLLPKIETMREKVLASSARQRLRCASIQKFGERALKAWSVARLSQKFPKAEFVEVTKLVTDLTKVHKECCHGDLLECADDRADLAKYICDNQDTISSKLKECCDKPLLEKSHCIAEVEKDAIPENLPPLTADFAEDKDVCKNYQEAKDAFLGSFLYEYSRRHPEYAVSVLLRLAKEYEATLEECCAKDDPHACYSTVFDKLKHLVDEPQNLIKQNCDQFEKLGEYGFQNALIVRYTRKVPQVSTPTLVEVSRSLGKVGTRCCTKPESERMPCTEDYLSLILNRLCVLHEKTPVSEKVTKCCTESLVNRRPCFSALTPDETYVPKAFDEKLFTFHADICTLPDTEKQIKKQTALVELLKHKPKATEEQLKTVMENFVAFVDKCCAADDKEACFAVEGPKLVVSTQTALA
Chain of Focal adhesion kinase 1 (Homo sapiens) (Q05397 whole entry, looked up): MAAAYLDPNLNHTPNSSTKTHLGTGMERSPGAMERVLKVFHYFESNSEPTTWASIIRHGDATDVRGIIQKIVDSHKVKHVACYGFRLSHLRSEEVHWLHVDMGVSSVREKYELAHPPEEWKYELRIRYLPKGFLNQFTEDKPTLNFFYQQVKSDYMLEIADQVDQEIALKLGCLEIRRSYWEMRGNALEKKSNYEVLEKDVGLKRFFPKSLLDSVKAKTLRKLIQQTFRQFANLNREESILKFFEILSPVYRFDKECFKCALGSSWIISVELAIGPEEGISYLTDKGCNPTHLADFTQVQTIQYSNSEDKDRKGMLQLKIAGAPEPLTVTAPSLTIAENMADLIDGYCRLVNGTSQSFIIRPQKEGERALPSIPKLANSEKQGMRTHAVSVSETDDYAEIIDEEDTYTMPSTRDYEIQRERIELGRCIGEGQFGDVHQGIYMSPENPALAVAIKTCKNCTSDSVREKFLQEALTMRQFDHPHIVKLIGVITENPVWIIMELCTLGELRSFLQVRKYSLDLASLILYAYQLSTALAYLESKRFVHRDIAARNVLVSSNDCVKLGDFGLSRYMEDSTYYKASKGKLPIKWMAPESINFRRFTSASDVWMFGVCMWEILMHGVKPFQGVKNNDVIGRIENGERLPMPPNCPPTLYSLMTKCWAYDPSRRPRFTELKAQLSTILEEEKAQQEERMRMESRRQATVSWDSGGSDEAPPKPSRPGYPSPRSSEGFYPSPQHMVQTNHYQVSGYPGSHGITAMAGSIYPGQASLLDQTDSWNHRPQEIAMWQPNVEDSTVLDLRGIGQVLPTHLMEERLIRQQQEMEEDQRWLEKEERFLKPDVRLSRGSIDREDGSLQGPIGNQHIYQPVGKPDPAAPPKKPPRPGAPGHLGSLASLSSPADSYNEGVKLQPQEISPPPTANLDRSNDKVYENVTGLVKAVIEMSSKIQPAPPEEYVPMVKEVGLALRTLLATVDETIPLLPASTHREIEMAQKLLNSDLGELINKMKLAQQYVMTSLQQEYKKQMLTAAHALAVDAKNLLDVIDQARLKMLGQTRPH
Chain of Follistatin (Homo sapiens) (P19883 whole entry, looked up): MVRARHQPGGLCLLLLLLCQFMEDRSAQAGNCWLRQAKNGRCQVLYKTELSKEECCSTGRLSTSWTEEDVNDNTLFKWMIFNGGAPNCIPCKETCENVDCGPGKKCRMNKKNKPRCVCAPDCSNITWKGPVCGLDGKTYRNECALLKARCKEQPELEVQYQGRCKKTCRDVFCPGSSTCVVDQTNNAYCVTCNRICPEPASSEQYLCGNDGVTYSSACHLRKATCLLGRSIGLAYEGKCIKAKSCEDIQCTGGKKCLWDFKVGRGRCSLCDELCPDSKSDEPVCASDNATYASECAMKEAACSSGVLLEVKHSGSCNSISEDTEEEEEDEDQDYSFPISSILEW
Chain of Luciferin 4-monooxygenase (Photinus pyralis) (P08659 whole entry, looked up): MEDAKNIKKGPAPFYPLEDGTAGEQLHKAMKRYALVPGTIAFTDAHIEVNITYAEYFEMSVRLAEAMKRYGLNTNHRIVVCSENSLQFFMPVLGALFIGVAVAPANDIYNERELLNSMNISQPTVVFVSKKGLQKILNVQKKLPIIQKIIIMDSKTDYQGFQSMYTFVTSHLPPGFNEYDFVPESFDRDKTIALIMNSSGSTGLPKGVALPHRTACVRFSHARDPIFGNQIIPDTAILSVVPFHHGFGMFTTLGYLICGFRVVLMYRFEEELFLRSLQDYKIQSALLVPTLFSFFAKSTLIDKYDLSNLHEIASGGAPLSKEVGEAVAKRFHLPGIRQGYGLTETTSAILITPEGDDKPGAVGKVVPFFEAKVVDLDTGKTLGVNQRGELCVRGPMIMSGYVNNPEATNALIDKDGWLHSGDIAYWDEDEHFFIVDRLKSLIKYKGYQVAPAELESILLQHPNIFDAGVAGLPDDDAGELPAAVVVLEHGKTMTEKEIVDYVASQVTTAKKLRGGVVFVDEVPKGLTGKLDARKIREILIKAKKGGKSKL
Chain of Concanavalin-A (Canavalia ensiformis) (P02866 whole entry, looked up): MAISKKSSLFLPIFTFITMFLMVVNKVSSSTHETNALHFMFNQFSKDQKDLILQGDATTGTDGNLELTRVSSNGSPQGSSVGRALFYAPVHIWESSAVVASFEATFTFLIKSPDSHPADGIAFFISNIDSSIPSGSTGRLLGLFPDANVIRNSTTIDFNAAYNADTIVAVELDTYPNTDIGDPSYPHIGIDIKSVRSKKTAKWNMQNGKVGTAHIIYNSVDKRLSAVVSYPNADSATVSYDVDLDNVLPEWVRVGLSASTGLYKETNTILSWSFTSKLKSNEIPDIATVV
Chain of Fibroblast growth factor 2 (Homo sapiens) (P09038 whole entry, looked up): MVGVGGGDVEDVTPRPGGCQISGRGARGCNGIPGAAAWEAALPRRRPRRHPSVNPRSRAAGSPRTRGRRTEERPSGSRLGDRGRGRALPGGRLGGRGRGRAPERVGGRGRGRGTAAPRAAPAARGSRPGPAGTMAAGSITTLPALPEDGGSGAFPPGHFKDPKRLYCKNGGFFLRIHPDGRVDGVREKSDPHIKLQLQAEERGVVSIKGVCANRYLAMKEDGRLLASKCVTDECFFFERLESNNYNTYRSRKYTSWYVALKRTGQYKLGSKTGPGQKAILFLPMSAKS

As to `CCCCCC1=C2CNC(C)(C(=O)OC)C=C2C(C)C1=O` (stereo not given), the composite z-score in the experiment with Albumin (Bos taurus) is 0.673; in [2] it was -0.0716; in experiment [3], 0.0414; in experiment [4], 0.839; in experiment [5] it was 1.18; in experiment [6], 0.947. Further, the composite z-score was -0.868 with Sam68 (KHDRBS1); -0.409 in experiment [7]; -1.51 in experiment [8]; 1.46 in experiment [9]; -0.575 in experiment [10]; -0.108 in experiment [11]. Moreover, the composite z-score in experiment [12] was -0.833; in experiment [13], -0.642; in [14] it was -0.328; in the experiment with Lefty1 it was -0.427; in experiment [16], 0.234. Also, in experiment [1], the composite Z-score is 0.239 (inactive). Also, the results for the z-score in experiment [15] and in experiment [17] were 1.01 and 2.31 (inactive), respectively.
As to `NCCCCCNC(=O)[C@H]1C[C@H]2C(=O)N3CCC[C@H]3C(=O)N2[C@H]1c1cccc(OCCO)c1`, the composite z-score is 0.729 with Albumin (Bos taurus); 0.185 in experiment [2]; 0.0305 in [3]; 0.705 in experiment [4]; 1.59 in experiment [5]; 0.466 in experiment [6]. Further, the composite z-score with Sam68 (KHDRBS1) came to 0.967; in [7], 0.18; in experiment [8], 0.894; in experiment [9], 3.3; in [10], 0.987; in experiment [11] it was 0.0204. Further, the composite z-score in [12] is 0.83; in [13], 0.208; in experiment [14], -0.146; in the experiment on Lefty1, -0.285; in [16], 1.29. Moreover, in [1], the composite Z-score is 0.325 (inactive). For the same molecule, the results for the z-score in [15] and in [17] were -0.705 and -0.165 (inactive), respectively.
Consider `COCCOC(=O)N1C(=O)[C@@]2(c3cc(C#CC4(O)CCCCCC4)ccc31)[C@H](c1ccc(O)cc1)N1[C@H](c3ccccc3)[C@H](c3ccccc3)OC(=O)[C@H]1[C@@H]2C(=O)N1CCN(c2ncccn2)CC1`, for which the composite z-score with Albumin (Bos taurus) is 0.521; in experiment [2] it was 0.0562; in experiment [3], -0.12; in experiment [4], 0.437; in experiment [5], 1.29; in experiment [6], 0.46. In addition, the composite z-score was 1.29 with Sam68 (KHDRBS1); -0.163 in experiment [7]; 1.12 in [8]; 0.388 in [9]; 1.17 in experiment [10]; 0.839 in experiment [11]. Further, the composite z-score in experiment [12] is 0.576; in experiment [13] it was 1.06; in experiment [14] it was 1.32; in the experiment with Lefty1 it was 0.497; in experiment [16], 0.417. The composite Z-score in experiment [1] is 0.883 (inactive). In addition, the z-score in experiment [15] was -0.976; in experiment [17], -0.47 (inactive).
As to `O=C(O)[C@@H]1C[C@@H]2C(=O)N3CCC[C@H]3C(=O)N2[C@@H]1c1ccc(O)cc1`, the composite z-score with Albumin (Bos taurus) is -0.0352; in [2], 0.0927; in experiment [3] it was -0.0126; in [4], 0.579; in experiment [5], 0.538; in experiment [6] it was 0.619. In addition, the composite z-score was found to be 0.721 in the experiment on Sam68 (KHDRBS1); 0.931 in experiment [7]; 0.878 in experiment [8]; 2.3 in [9]; 0.258 in experiment [10]; 0.251 in [11]. Moreover, the composite z-score in experiment [12] was -0.0516; in experiment [13] it was 1.42; in experiment [14], 1.07; with Lefty1 it was 0.824; in experiment [16] it was 0.0465. Also, in experiment [1], the composite Z-score is 0.309 (inactive). The z-score in experiment [15] is -0.269; in experiment [17], -0.985 (inactive).
As for `CCCCCN1CC=CC23O[C@@H]4C=CCCOC(=O)C4[C@H]2C(=O)N(CCCCCCO)[C@@H]3C1=O` (stereo not given in full), the composite z-score in the experiment with Albumin (Bos taurus) is -0.587; in experiment [2], -0.252; in [3], -0.203; in [4], 0.861; in [5], 2.33; in [6], 0.0488. The composite z-score with Sam68 (KHDRBS1) was 0.0067; in [7] it was -0.856; in experiment [8], -0.52; in [9] it was 2.82; in experiment [10], -0.0566; in experiment [11] it was -0.0757. For the same molecule, the composite z-score was -1.21 in [12]; -0.444 in experiment [13]; -0.439 in experiment [14]; -0.0715 in the experiment on Lefty1; -0.411 in [16]. In addition, in experiment [1], the composite Z-score is 0.976 (inactive). The results for the z-score in experiment [15] and in experiment [17] were 0.608 and -0.086 (inactive), respectively.
